Bioassay records (PubChem BioAssay)
Sampled rows, rich in hits. Any-hit rate of the full collection: about 1.2%.
RXFP1 antagonist: RXFP1 (human) relaxin receptor antagonism. Q9HBX9. HEK293-RXFP1, relaxin-stimulated cAMP HTRF, 30 min; hits give low values. activity change, negative = inhibition, % at 57.5 µM. 0.59% of 350,000 active. AID 1259400;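 active means activity change of -60% or lower, but not beyond a set lower limit; inconclusive means change between -60% and -40%, or beyond the set limit; inactive means change above -40%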; further: on the % scale 0 is the no-effect control and ±100 the full control effect
Target sequence (Q9HBX9 whole entry, looked up): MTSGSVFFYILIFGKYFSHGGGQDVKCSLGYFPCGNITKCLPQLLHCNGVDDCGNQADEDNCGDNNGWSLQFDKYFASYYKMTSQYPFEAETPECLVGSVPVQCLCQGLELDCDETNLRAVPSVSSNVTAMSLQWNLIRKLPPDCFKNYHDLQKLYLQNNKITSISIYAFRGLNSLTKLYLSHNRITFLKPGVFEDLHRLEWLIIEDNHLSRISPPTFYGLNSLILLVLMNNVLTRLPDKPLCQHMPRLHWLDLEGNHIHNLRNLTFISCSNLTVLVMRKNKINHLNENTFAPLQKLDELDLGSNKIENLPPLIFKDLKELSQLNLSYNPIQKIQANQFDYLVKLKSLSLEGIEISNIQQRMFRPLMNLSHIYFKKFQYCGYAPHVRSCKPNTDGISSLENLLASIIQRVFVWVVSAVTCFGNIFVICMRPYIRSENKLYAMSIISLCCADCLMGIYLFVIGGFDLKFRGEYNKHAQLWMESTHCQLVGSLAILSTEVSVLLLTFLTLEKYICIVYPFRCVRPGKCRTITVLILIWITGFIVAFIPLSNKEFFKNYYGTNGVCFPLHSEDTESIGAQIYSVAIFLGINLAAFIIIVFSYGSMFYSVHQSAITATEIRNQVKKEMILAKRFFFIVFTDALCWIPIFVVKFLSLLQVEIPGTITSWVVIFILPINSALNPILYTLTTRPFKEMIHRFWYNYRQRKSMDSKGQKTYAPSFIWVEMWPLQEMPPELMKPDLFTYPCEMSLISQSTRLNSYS
gsp agonist: gsp mutant agonism. AID 624287. 0.13% of 340,000 active. gsp mutant cells, cAMP HTRF, 30 min. Potency, µM (series often up to 76.9 µM), without a hit: top-dose activation (cAMP increase), usual class: activators; active means well fitted activation curve with a large enough effect; inconclusive means small, poorly fitted or top-dose-only effect, or another doubt; inactive means no such curve, though single readings can be large or run the other way; cell line not stated here;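 further: phosphodiesterase inhibitor Ro 20-1724 added with compounds to block cAMP breakdown; potency means the concentration at half of the fitted maximal effect; nearly all actives have a fitted effect of over 60% in size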
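Cells in DMEM/10% FBS with G418 were pretreated with compounds in DMSO plus […] (300 uM stock) for 30 min at 37C. cAMP was measured by HTRF (cAMP-d2 plus anti-cAMP antibody-K) after 30 min at room temperature.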
RXFP1 ag: activates the human relaxin receptor RXFP1; Potency, µM (series often up to 57.5 µM), inactives show at the highest dose activation, most hits filed as activators; AID 2676; Q9HBX9; HEK293T-RXFP1 cAMP TR-FRET, 30 min; response scale: percent of porcine relaxin response, buffer zero; 0.3% of 370,000 active; further: potency means the concentration at half of the fitted maximal effect; on the % scale 0 is the no-effect control and ±100 the full control effect; nearly all actives have a fitted effect of over 60% in size
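Agonist response is measured as cAMP accumulation in an RXFP1-transfected HEK293T line under PDE4 inhibition. Values are scaled between buffer-only and 29 nM porcine relaxin, and EC50s come from standard Hill equation fits.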
gsp antagonist: antagonizes gsp, the McCune-Albright syndrome mutation. Potency, µM (titrated, usually from 76.9 µM), inactives show at the top dose activity change, negative = inhibition, usual class: inhibitors. 0.4% of 340,000 active. gsp-mutant cells, cAMP HTRF, 30 min; calls by dose curve; cell line not stated here;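 further: intracellular cAMP measured with PDE inhibitor Ro 20-1724 present during compound exposure; potency means the concentration at half of the fitted maximal effect; on the % scale 0 is the no-effect control and ±100 the full control effect; nearly all actives have a fitted effect of over 65% in size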
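Cells, 2000/well, grown 16–24 h in DMEM 10% FBS with 0.5 mg/ml G418, then compounds plus […] (300 uM addition stock), 30 min at 37C. cAMP read by HTRF (cAMP-d2 and anti-cAMP antibody-K in lysis buffer) after 30 min RT.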
MmCpn inh: inhibitors of Methanococcus maripaludis chaperonin TRiC (MmCpn). Potency, µM (top dose mostly 76.9 µM), without a hit: at the highest dose activity, negative = inhibition, hits mostly inhibitors. purified Mm-Cpn ATPase, ADP Transcreener TR-FRET. 0.031% of 330,000 active; further: potency means the concentration at half of the fitted maximal effect; on the % scale 0 is the no-effect control and ±100 the full control effect; nearly all actives have a fitted effect of over 80% in size
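Quantitative HTS used 25 nM Mm-CPN and 10 uM ATP in magnesium/KCl Tris buffer, pH 7.4, with 1 mM DTT. Hydrolysis ran 30 min at 37°C; ADP was read by HTRF.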
CCT modulator: cytosolic chaperonin activity modulation. activity change, % (test concentration not listed), hits read low. AID 651819. 0.3% of 360,000 active. purified chaperonin ATPase assay, HTRF ADP detection, 30 min; in the data active means activity change below about -30%; further: on the % scale 0 is the no-effect control and ±100 the full control effect
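First, chaperonin was dispensed at 40 nM or 20 nM final depending on batch activity. Next, compounds were pinned at 76 uM and ATP added at 10 uM. After 30 min at 37 °C, ADP detection reagents ran 30 min at ambient temperature.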
Starred values were filed as active, the others as inactive; ? = inconclusive; . = not tested or not shown; [ ] = another dose, or the depositor's remark. Unless noted, the call rests on the fitted dose curve; in most records, active means well fitted curve in the direction sought with a large enough effect; inconclusive means small, poorly fitted or top-dose-only effect, or another doubt; inactive means no such curve, though single readings can be large; an effect the other way counts as inactive or inconclusive.

SMILES	RXFP1 antagonist	gsp agonist	RXFP1 ag	gsp antagonist	MmCpn inh	CCT modulator
COc1cc(C(=O)N(Cc2ccc(F)cc2)Cc2ccco2)cc(OC)c1OC	-8.2	.	-2.2%	.	.	.
CCOc1ccccc1-c1noc(CSc2nnc(-c3ccccc3)n2-c2cccc(C)c2)n1	-17.8	.	4.9%	.	.	.
COc1ccc(-c2cc(C(F)(F)F)nc(SCC(=O)NC(C)c3ccccc3)n2)cc1 (stereo not given)	.	.	20.4%	.	.	.
CCCOc1ccccc1C(=O)Nc1nc2c(s1)CCCC2	?	.	2.3%	.	.	.
CCCCSc1nnc(CCCCCNC(=O)OC(C)(C)C)o1	10.2	4.3%	1.2%	35.5µM*	-1.5%	-0.8
COc1ccc(C(NC(=O)c2cc(OC)ccc2OC)c2ccccc2)cc1 (stereo not given)	-3.5	-2.4%	-0.8%	-12.6%	-0.1%	-0.5
CCOc1ccccc1NC(=O)c1cc(S(=O)(=O)NCc2ccco2)ccc1F	?	2.7%	0.0%	-8.9%	-2.4%	-67.0*
COCCCn1c(=O)cc(C)[nH]c1=S	3.8	27.0%	2.0%	11.5%	0.9%	-38.9*
COc1ccc(NC(=O)CSc2nnnn2C2CCCCC2)cc1	-78.4*	-28.1%	-2.2%	4.9%	0.9%	-0.1
CCc1ccc(-n2c(N3CCN(c4cccc(C)c4C)CC3)nc3ccccc3c2=O)cc1	-4.8	.	0.1%	.	.	.
Fc1ccc(CSc2ccc3nnc(-c4cccs4)n3n2)cc1	14.7	12.4%	0.0%	31.6µM*	-3.7%	-8.6
C#CCOc1c(Br)cc(C2C(C(=O)OC)=C(C)NC3=C2C(=O)c2ccccc23)cc1OCC (stereo not given)	-3.8	.	6.8%	.	.	.
Cc1ccc(-c2nnc(N3CCC(C)CC3)c3ccccc23)cc1C	?	-19.5%[15.4 µM]	-1.0%	.	-1.9%	-43.1*
CCOC(=O)C1CCCN(S(=O)(=O)c2c(C)c(C)cc(C)c2C)C1 (stereo not given)	-14.8	-2.0%	-0.6%	7.08µM*	4.1%	0.7
Cc1ccc(-c2nnn(CC(=O)N(CCN3CCOCC3)C(C(=O)NC(C)(C)C)c3ccc(C)o3)n2)cc1 (stereo not given)	-7.8	8.7%[15.4 µM]	0.0%	-0.5%	-0.3%	0.9
COc1ncc(-c2c(-c3ccccc3OC)sc3ccccc23)cn1	.	.	.	.	.	0.0
Cc1cccc(N2CCN(C(=O)Cn3c(=O)c4cccn4c4ccc(F)cc43)CC2)c1C	-12.1	.	1.0%	.	.	.
Cc1nc2ccccc2c2oc(C(=O)NCC3COc4ccccc4O3)cc12 (stereo not given)	-83.7*	?	-0.3%	39.8µM*	-3.3%	-0.4
CC(C)C(NC(=O)Cc1ccccc1)C(=O)N1CCN(c2cccc(Cl)c2)CC1 (stereo not given)	4.8	10.4%	0.6%	28.2µM*	-2.2%	0.0
O=C1/C(=C/c2cccnc2)SC(=S)N1Cc1ccco1	?	-22.3%	.	35.5µM*	.	-3.9
C=CCOC(=O)C1=C(C)OC(N)=C(C#N)C1c1ccc(OC)c(CSc2ccccn2)c1 (stereo not given)	3.6	?	-0.2%	-1.9%	-1.2%	-84.7*
Cc1cc(C)c2c(=O)cc(CSc3n[nH]c(C)n3)[nH]c2c1	-8.8	.	2.7%	.	.	.
c1ccc(CCNCCCOc2cccc3ccccc23)cc1	-94.6*	-39.6%	0.7%	3.8%	-1.5%	2.0
CN(C)S(=O)(=O)c1cccc(NC(=O)c2ccc(COc3ccccc3)cc2)c1	-9.4	0.4%	5.9%	31.6µM*	-8.8%	0.3
CC1(C)CC(=O)C/C(=N\NC(=O)C2CC23CCC3)C1 (stereo not given)	-13.4	-4.2%[15.4 µM]	4.2%	-11.5%	50.1µM*	0.9
SMILES	RXFP1 antagonist	gsp agonist	RXFP1 ag	gsp antagonist	MmCpn inh	CCT modulator
O=C(/C=C/c1cccc2ccccc12)c1ccncc1	-71.3*	-34.3%	0.6%	7.3%	0.0%	-1.3
O=c1cc(Cl)[nH]c(=O)n1CCNc1ncc(C(F)(F)F)cc1Cl	-5.5	4.5%	2.0%	-1.8%[15.4 µM]	-5.1%	-0.2
O=C(O)c1ccc(OCCN2CCCCC2)cc1	6.1	.	.	.	.	.
CCOC(=O)Cc1csc(SCC(=O)c2c(N)n(CC(C)C)c(=O)n(C)c2=O)n1	6.6	3.2%	2.3%	11.2µM*	-2.1%	-2.5
Cc1nc2ccc(NC(=O)c3cccc(S(=O)(=O)N(C)c4ccccc4)c3)cc2s1	.	-68.9%	4.2%	35.5µM*	-8.0%	-2.0
COc1cccc(C(=O)c2c[nH]c(C(=O)NCc3ccco3)c2)c1	-8.9	?	0.9%	-13.0%	-1.4%	-42.2*
CCOC(=O)c1cc2c(=O)n3ccccc3nc2n(CC2CCCO2)c1=NC(=O)c1ccc(OCC)cc1 (stereo not given)	.	.	5.8%	.	.	.
CSc1ccccc1C(=O)N1CCc2ccc(NC(=O)c3ccccn3)cc2C1	-14.9	-11.1%	.	.	.	-0.1
Cc1c(O)nc(SCC(=O)Nc2ccc3c4c(cccc24)CC3)n(-c2ccccc2)c1=O	-14.0	-4.9%[15.4 µM]	-0.8%	-9.9%	1.3%	-4.7
O=C(Nc1ccc(-c2nc3cc(Cl)ccc3c(=O)o2)cc1)c1ccco1	-65.6*	7.2%[15.4 µM]	1.1%	13.5%	3.0%	0.0
CCOc1cc2c(cc1/C=C(/C#N)c1ccc(C(=O)O)cc1)OCO2	-5.1	-1.1%	-2.2%	35.5µM*	1.3%	0.9
CCN(C(=O)CSc1nc2ccccc2nc1Cc1cccc(OC)c1)c1cccc(C)c1	-24.8	.	?	.	.	.
Cc1ccc(NC(=O)CSc2nc(=O)n3cc(C)ccc3n2)c(C)c1	11.8	?	22.9%	19.5%	3.4%	-1.2
Cc1cn(C2OC(COC(=O)c3ccccc3)C(O)C2O)c(=O)[nH]c1=O (stereo not given)	-8.4	7.3%	1.0%	0.9%	-0.7%	-31.9*
